Inconclusive results are not listed. Activity calls are given as the source filed them. Unless noted, the call rests on the fitted dose curve; in most records, active means well fitted curve in the direction sought with a large enough effect; inconclusive means small, poorly fitted or top-dose-only effect, or another doubt; inactive means no such curve, though single readings can be large; an effect the other way counts as inactive or inconclusive.
Assays:
[1] = Cell Viability - LYMP2-001 (AID 921); further: series mostly up to about 92 µM; nearly all actives have a fitted effect of over 70% in size
Method in brief: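 A lymphoblastoid cell line of human origin was treated with library compounds across a concentration series for 24 hours, and viable cell number was estimated from ATP-driven luciferase light output. Hill modeling gave AC50.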

[2] = MultiTox-Fluor Cytotoxicity Assay - LYMP1-001 - Dead Cells (AID 946);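 further: cells exposed to compound for 16 h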
Method in brief: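 AC50 from Hill fit of concentration-response; data normalized to DMSO (basal) and 15 uM tetraoctylammonium bromide (100%). LYMP1-001 lymphoblastoid cells, 2500/well, 16 hr compound at 37 C; dead-cell protease fluorescence, Ex/Em 485/520.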

[3] = MultiTox-Fluor Cytotoxicity Assay - LYMP1-001 - Live Cells (AID 947)
[4] = Cell Viability - LYMP1-002 - Assay at 16 hr (AID 948)
Method in brief: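 In this qHTS, lymphoblastoid LYMP1-002 cells (human) receive compounds for 16 hr at 37 C. Viability is taken from CellTiter-Glo ATP luminescence, and AC50 derives from standard Hill fits.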

[5] = MultiTox-Fluor Cytotoxicity Assay - LYMP1-002 - Live Cells (AID 955);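 further: cells exposed to compound for 16 hours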
Method in brief: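 Cells were seeded at 2500 per well and incubated 5 hr. Compounds were then added for 16 hr at 37 C, followed by MultiTox-Fluor reagent for 60 min at room temperature and fluorescence reading of viable-cell protease signal.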

[6] = MultiTox-Fluor Cytotoxicity Assay - LYMP1-002 - Dead Cells (AID 960);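 further: cells exposed to compound for 16 h at 37 °C; nearly all actives have a fitted effect of over 60% in size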
Method in brief: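 Cells were plated, rested 5 hr, then treated with compound dilution series for 16 hr at 37 C. After adding substrate reagent and 60 min at room temperature, dead-cell protease fluorescence gave concentration-response curves fitted by the Hill equation.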

[7] = MultiTox-Fluor Cytotoxicity Assay - LYMP1-003 - Dead Cells (AID 961);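 further: cells exposed to compound for 16 h at 37 °C; nearly all actives have a fitted effect of over 70% in size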; further: potency means the concentration at half of the fitted maximal effect
Method in brief: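 Human lymphoblastoid LYMP1-003 cells (2500/well) were treated with compounds for 16 hr at 37 C in complete medium. Dead-cell protease release was read by bis-AAF-R110 fluorescence (Ex/Em 485/520). AC50 came from Hill fits, normalized to DMSO and 15 uM tetraoctylammonium bromide.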

[8] = MultiTox-Fluor Cytotoxicity Assay - LYMP1-003 - Live Cells (AID 962);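 further: cells exposed to compound for 16 hours at 37 °C; cytotoxic hits lower the live-cell protease signal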
Method in brief: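 Acute cytotoxicity is scored as a drop in live-cell protease activity in human lymphoblastoid LYMP1-003 cells after 16 hr compound exposure at 37 C. AC50 values come from Hill-equation modelling of concentration-response data.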

[9] = Cell Viability - LYMP1-003 - Assay at 24 hr (AID 963)
Method in brief: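 Cytotoxicity is scored as a concentration-dependent fall in ATP-linked luciferase signal in human lymphoblastoid LYMP1-003 cells treated 24 hr at 37 C in complete culture medium.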

[10] = Cell Viability - LYMP1-003 - Assay at 40 hr (AID 964); further: series mostly up to about 92 µM; nearly all actives have a fitted effect of over 60% in size
Method in brief: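 Luminescent ATP signal (CellTiter-Glo) served as the viability read-out after 40 hr compound treatment of human lymphoblastoid LYMP1-003 cells at 37 C. Decreases in ATP were fitted with the Hill equation to give AC50.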

[11] = Cell Viability - LYMP2-003 (AID 965);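 further: cells exposed to compounds for 24 h before reading; nearly all actives have a fitted effect of over 50% in size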
Method in brief: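 qHTS, human lymphoblastoid line, 2500 cells/well, complete medium. 24 h drug, 37 C. ATP-based luminescent readout; Hill-fit AC50.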

[12] = Cell Viability - LYMP2-005 (AID 967); further: series mostly up to about 92 µM
Method in brief: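 Luciferase-based ATP quantitation served as the viability measure in human lymphoblastoid LYMP2-005 cells exposed to test compounds for 24 h at 37 C in complete culture medium. Potency (AC50) was obtained by fitting concentration-response curves with the Hill equation.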

[13] = Confirmation and Secondary Assay for Modulators of Hemoglobin Beta Chain Splicing at IVS2 705 locus (AID 930);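 further: HeLa cells stably expressing the EGFP-705 splicing reporter; GFP fluorescence per well restored by corrected splicing of the IVS2-705 intron in EGFP; series mostly up to about 46 µM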
Method in brief: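 HeLa EGFP-705 reporter; 500 cells/well, o/n 37C 5% CO2; cpd 2 d; 488 ex/500-520 em laser scan; total peak GFP intensity/well. Ref: 500 nM […] antisense PNA.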

[14] = qHTS Assay for Identification of Small Molecule Agonists for Thrombopoietin (TPO) Signaling Pathway (AID 917)
Method in brief: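 Human TPO receptor–transfected Ba/F3 cells (murine, IL-3-dependent) in IL-3-deficient medium; compounds plus TPO at EC50, 26 pM final; 24 hrs, 37 C; GpIIb-luciferase luminescence after 10 min RT detection.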

[15] = target: Muscarinic acetylcholine receptor M1 (Rattus norvegicus) (UniProt P08482); test: qHTS Assay for Antagonists of Acetylcholine Muscarinic M1 Receptor: Kinetic Measurement of Intracellular Calcium Response (AID 943);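 further: Fluo-4 calcium signal as peak divided by basal fluorescence over 4 min; series mostly up to about 35 µM; nearly all actives have a fitted effect of over 75% in size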
Method in brief: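 Antagonism is measured as inhibition of the carbachol-evoked calcium rise in CHO cells transfected with rat M1. Cells are dye-loaded, exposed to compound for 10 min, then stimulated with 100 nM carbachol (EC80).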

[16] = target: Muscarinic acetylcholine receptor M1 (Rattus norvegicus) (UniProt P08482); test: qHTS Assay for Antagonists of Acetylcholine Muscarinic M1 Receptor: Measurement of IP-One Response (AID 944); further: nearly all actives have a fitted effect of over 75% in size; further: potency means the concentration at half of the fitted maximal effect
Method in brief: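 Antagonist mode with rat M1 receptor transfected into CHO cells. Compound is added first for 10 min, carbachol at its EC80 follows for 30 min, and lysis reagents then allow TR-FRET detection of accumulated IP1.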

[17] = target: Pyruvate kinase (Leishmania mexicana) (UniProt Q27686); test: qHTS Validation Assay for Inhibitors of Leishmania Mexicana Pyruvate Kinase (AID 945)
Method in brief: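 Substrate mix (0.5 mM PEP, 0.1 mM ADP, 7 mM MgCl2, 50 mM KCl, pH 7.2 imidazole) received compound by pin tool, then 0.2 nM LmPYK E451W. After 1 h at room temperature, PKLight was added and luminescence measured.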

[18] = target: Pyruvate kinase PKM (Homo sapiens) (UniProt P14618); test: qHTS Assay for Activators of Human Muscle Pyruvate Kinase (AID 954; active means well fitted curve in the direction sought with a large enough effect, not every such curve was filed as active)
Method in brief: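 A coupled luminescent readout tracked ATP made from ADP by purified PKM2. Final conditions included 0.1 nM enzyme, PEP and ADP at 0.5 and 0.1 mM, pH 7.2 imidazole buffer with BSA, and a one-hour room-temperature reaction.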

[19] = qHTS Assay for Identification of Small Molecule Agonists for Hypoxia Response Element Signaling Pathway (AID 914; active means well fitted activation curve with a large enough effect in the signal ratio, with a control signal flat, not every such curve was filed as active; the % refers to the signal ratio; further: potency means the concentration at half of the fitted maximal effect); conditions: ME-180 (cervical carcinoma) HRE-bla reporter, beta-lactamase ratio, CoCl2, 17 h; activation: hits give high values
Method in brief: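 Read-out: CCF4 FRET ratio of 460nm to 530nm emission (excitation 405nm) after 2.5 hours at room temperature, taken from HRE-bla ME-180 cells that had been exposed to compound and EC50 CoCl2 for 17 hours.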

[20] = qHTS Assay for Identification of Small Molecule Antagonists for Thrombopoietin (TPO) Signaling Pathway (AID 918); conditions: TPO-dependent cell signaling reporter, antagonist mode; further: potency means the concentration at half of the fitted maximal effect; nearly all actives have a fitted effect of over 60% in size
Method in brief: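 Inhibitors of TPO signaling are sought by stimulating IL-3-starved murine Ba/F3 cells (human TPO receptor, Glycoprotein IIb-driven luciferase) with TPO at its EC50 of 26 pM alongside compound. After 24 hrs at 37 C, reporter luminescence is measured.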

Measured: Potency

Sequence of Pyruvate kinase (Leishmania mexicana) (Q27686 2-499 E452W): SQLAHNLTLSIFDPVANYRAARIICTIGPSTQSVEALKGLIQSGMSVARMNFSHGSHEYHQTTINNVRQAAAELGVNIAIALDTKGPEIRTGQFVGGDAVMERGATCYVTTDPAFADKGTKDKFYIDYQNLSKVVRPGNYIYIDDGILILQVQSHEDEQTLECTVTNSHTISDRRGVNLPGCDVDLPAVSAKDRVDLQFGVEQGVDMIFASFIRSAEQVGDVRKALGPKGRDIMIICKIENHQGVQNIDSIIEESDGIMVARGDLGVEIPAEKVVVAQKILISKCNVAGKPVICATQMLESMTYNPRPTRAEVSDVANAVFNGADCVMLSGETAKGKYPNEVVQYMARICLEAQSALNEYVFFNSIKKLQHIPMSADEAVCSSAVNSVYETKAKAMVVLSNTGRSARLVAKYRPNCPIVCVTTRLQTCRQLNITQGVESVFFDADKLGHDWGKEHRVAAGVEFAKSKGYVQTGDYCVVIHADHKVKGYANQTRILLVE
Sequence of Muscarinic acetylcholine receptor M1 (Rattus norvegicus) (P08482 whole entry, looked up): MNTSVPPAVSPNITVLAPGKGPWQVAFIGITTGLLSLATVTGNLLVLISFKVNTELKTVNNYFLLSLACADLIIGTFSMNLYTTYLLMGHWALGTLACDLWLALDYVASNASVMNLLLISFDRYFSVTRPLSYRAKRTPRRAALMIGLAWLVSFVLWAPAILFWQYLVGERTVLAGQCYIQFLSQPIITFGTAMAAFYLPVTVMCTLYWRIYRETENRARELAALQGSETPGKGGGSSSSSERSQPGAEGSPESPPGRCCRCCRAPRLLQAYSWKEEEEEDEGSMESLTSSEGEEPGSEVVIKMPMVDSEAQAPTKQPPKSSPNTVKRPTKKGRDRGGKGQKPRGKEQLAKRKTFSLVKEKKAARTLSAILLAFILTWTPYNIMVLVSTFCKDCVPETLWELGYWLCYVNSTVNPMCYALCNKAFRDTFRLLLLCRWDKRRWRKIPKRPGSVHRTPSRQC
Sequence of Pyruvate kinase PKM (Homo sapiens) (P14618 whole entry, looked up): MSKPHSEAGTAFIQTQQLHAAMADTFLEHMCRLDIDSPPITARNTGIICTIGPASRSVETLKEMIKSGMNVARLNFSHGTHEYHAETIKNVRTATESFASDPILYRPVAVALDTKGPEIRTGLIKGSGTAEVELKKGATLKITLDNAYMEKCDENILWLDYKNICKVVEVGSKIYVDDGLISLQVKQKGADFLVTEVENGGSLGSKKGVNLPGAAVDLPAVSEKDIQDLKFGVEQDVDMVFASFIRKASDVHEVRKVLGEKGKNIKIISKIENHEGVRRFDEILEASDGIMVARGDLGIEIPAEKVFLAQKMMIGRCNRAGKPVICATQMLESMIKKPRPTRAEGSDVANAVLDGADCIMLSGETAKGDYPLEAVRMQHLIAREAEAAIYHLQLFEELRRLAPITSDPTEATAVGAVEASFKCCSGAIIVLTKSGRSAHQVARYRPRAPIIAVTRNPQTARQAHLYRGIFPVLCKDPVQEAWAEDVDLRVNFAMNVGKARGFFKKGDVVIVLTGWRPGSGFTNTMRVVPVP

COc1cc([C@H]2Oc3cc([C@H]4Oc5cc(O)cc(O)c5C(=O)[C@@H]4O)ccc3O[C@@H]2CO)ccc1O
not listed: [13] | [14] | [15] | [16] | [17] | [18] | [19] | [20]
inactive: all other assays above

CCN(CC)CCNC(=O)COc1ccc(OC)cc1
inactive: [13]

NS(=O)(=O)Cc1noc2ccccc12
inactive: [14] | [15] | [16] | [17] | [18]

CCOC(=O)c1ccc(N)cc1
inactive: [13]

CN1CCC(OC(c2ccccc2)c2ccccc2)CC1
inactive: [13]

C=C[C@H]1CN2CC[C@H]1C[C@@H]2[C@@H](O)c1ccnc2ccc(OC)cc12
inactive: [1] | [2] | [3] | [4] | [5] | [7] | [8] | [9] | [10] | [11] | [12]

C/C=C/c1ccc(O)c(OC)c1
not listed: [13] | [14] | [15] | [16] | [17] | [18] | [19] | [20]
inactive: all other assays above

CCc1cc(Cl)c(OC)c(C(=O)NC[C@@H]2CCCN2CC)c1O
active: [19] 10 µM

NC(=O)c1ccccc1O
not listed: [14] | [15] | [16] | [17] | [18] | [19] | [20]
inactive: all other assays above

COc1ccc(C(=O)c2ccccc2)c(O)c1
not listed: [14] | [15] | [16] | [17] | [18] | [19] | [20]
inactive: all other assays above

CCN(CC)CCNC(=O)c1cc(Br)c(N)cc1OC
inactive: [13]

O=C1C(O)=C(O)C(=O)C(O)=C1O
inactive: [13]

CN1CCC[C@@H]1CCO[C@](C)(c1ccccc1)c1ccc(Cl)cc1
active: [20] 10 µM
inactive: [17] | [18]

CC(C)(C)NC[C@H](O)COc1nsnc1N1CCOCC1
inactive: [14] | [16] | [17] | [18]

Oc1ccc(Cl)cc1Cc1cc(Cl)ccc1O
inactive: [1] | [13] | [2] | [4] | [5] | [6] | [8] | [9]

CN(C)CCC[C@@]1(c2ccc(F)cc2)OCc2cc(C#N)ccc21
inactive: [14] | [13] | [17] | [18]
active: [16] 10 µM

NC(N)=NCc1cccc(I)c1
inactive: [15] | [16] | [17] | [18]

NCCNc1cccc2ccccc12
inactive: [2] | [3] | [4] | [5] | [6] | [7] | [8] | [9] | [10] | [11]

Oc1c(Cl)cc(Cl)c(Cl)c1Cc1c(O)c(Cl)cc(Cl)c1Cl
inactive: [4] | [9]
active: [7] 50.1 µM

Reference: PubChem BioAssay (NCATS)
